# Values joined by “and” are separate entries in the source; they are usually repeats but may differ in a detail not shown here. Equal values may be shown once. Results filed as inconclusive are left out. Active and inactive are the calls of the source. Unless noted, the call rests on the fitted dose curve; in most records, active means well fitted curve in the direction sought with a large enough effect; inconclusive means small, poorly fitted or top-dose-only effect, or another doubt; inactive means no such curve, though single readings can be large; an effect the other way counts as inactive or inconclusive.
# Legend:
# [1] = AP1 Signaling Pathway (AID 357; active means well fitted curve in either direction with a large enough effect, not every such curve was filed as active; further: on the % scale 0 is the no-effect control and ±100 the full control effect); conditions: ME-180 AP-1-bla reporter, EGF-induced, beta-lactamase ratio, 5 h; at 38 µM (top of the series)
# Procedure, shortened: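 AP-1-bla ME-180 cells with beta-lactamase reporter under AP-1 response element, stimulated with EC50 EGF; compounds titrated, 5 hours at 37 degrees Celsius. CCF4 read at 460/530 nm ratio; positive and negative modulators judged by AC50.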
# [2] = molecular target: Cytochrome P450 1A2 (Homo sapiens) (UniProt P05177); test: p450-cyp1a2 (AID 410; calls by dose curve;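 further: -100% = full effect of reference inhibitor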); conditions: recombinant CYP1A2, luciferin-ME demethylation, luminescence; series mostly up to 57 µM
# Procedure, shortened: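 Inhibition was calculated relative to 57 uM furafylline (full inhibition). The reaction used human CYP1A2 at 20nM with Luciferin-ME at its Km, 100uM, driven by an NADPH-regenerating system for 60 min at room temperature.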
# [3] = NFAT Signaling Pathway (AID 444; active means well fitted curve in either direction with a large enough effect, not every such curve was filed as active;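 further: carbachol stimulus at about its EC50 of 1 µM final; on the % scale 0 is the no-effect control and ±100 the full control effect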); conditions: Jurkat NFAT-bla M1, carbachol, beta-lactamase ratio, 5 h; at 38 µM (top of the series)
# Procedure, shortened: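 Jurkat cells with NFAT-driven β-lactamase reporter and co-expressed M1 receptor, stimulated with carbachol (final 1 uM, ~EC50), compound titration, 5 h at 37 °C. CCF4 loaded 1 h at RT; 460/530 nm ratio gave %activity and AC50.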
# [4] = Stat Signaling Pathway (AID 446; active means well fitted curve in either direction with a large enough effect, not every such curve was filed as active;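 further: ME-180 cervical cancer cells given 40 pM IL-6 alongside compound; SIE-controlled beta-lactamase reporter measured as 460/530 nm FRET emission ratio; on the % scale 0 is the no-effect control and ±100 the full control effect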); conditions: ME-180 SIE beta-lactamase reporter, IL-6 stimulated, 5 h; at 38 µM (top of the series)
# Procedure, shortened: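 Screening format detects activators and inhibitors alike: ME-180 SIE-bla cells stimulated at 40 pM IL-6 for 5 hrs with compound, then dual-emission beta-lactamase read at 405 nm excitation.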
# [5] = molecular target: Glucocorticoid receptor (Homo sapiens) (UniProt P04150); test: GR-GFP Redistribution (AID 450;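 active means compounds whose dose series gives a full or clear partial fitted curve of increased nuclear translocation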; further: potency means the concentration at half of the fitted maximal effect); conditions: U2OS GR-GFP nuclear translocation, laser cytometry, 2 h
# [6] = molecular target: Glucocorticoid receptor (Homo sapiens) (UniProt P04150); test: GR-EFC Redistribution (AID 451; calls by dose curve; further: potency means the concentration at half of the fitted maximal effect); conditions: CHO-K1 GR-EFC translocation, beta-gal luminescence, 2 h
# Procedure, shortened: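 CHO-K1 cells expressing nuclear EA and GR-ED fragments of b-gal; compounds titrated up to 46 uM final, 2 h at 37 C. GR nuclear translocation read as complemented b-gal luminescence after 1 h RT detection.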
# [7] = molecular target: Mitogen-activated protein kinase 10 (Mus musculus) (UniProt Q61831); test: JNK3 AlphaScreen Assay (AID 530; active means well fitted curve in either direction with a large enough effect, not every such curve was filed as active;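 further: kinase came from lysate of stimulated human HepG2 cells; signal reports phosphorylation of biotinylated GST-cJun 1-79 at Ser73 with 10 µM ATP; on the % scale 0 is the no-effect control and ±100 the full control effect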); conditions: JNK3 lysate, c-Jun phosphorylation; series mostly up to 57.1 µM
# Procedure, shortened: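 qHTS format: compounds tested as titrations against IL-1beta/TNF-alpha-activated HepG2 lysate JNK3 with biotin-GST-cJun substrate and 10 uM ATP at room temperature. Loss of anti-phospho-cJun AlphaScreen signal indicates inhibition.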
# [8] = molecular target: Guanine nucleotide-binding protein G(i) subunit alpha-1 (Homo sapiens) (UniProt P63096); test: qHTS Assay for Inhibitors of RGS12 GoLoco Motif Activity (Green Fluorophore) (AID 879); conditions: Galphai1/FITC-RGS12 GoLoco peptide, fluorescence polarization; series mostly up to 57.1 µM;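 further: 0% = labeled peptide with Gαi1 and full inhibition = labeled peptide alone without protein; negative values mean loss of peptide binding seen as reduced polarization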
# Procedure, shortened: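 Fluorescence polarization assay: 50 nM Gαi1 with 10 nM FITC-labeled RGS12 GoLoco peptide in 10 mM Tris pH 7.5, 150 mM NaCl, 0.1 mM GDP, 0.05% NP40, 10 min at room temperature with compound.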
# [9] = qHTS Assay for Identification of Small Molecule Agonists for Thrombopoietin (TPO) Signaling Pathway (AID 917); conditions: TPO signaling pathway reporter cells, agonist qHTS, stimulated with TPO at its EC50; series mostly up to 38.5 µM; further: on the % scale 0 is the no-effect control and ±100 the full control effect
# Procedure, shortened: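 Murine Ba/F3 cells stably expressing human TPO receptor and a Glycoprotein IIb promoter–luciferase reporter were IL-3-starved overnight, then treated with compounds plus TPO (26 pM final, its EC50) for 24 hrs at 37 C; luminescence was read.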
# [10] = molecular target: Pyruvate kinase (Leishmania mexicana) (UniProt Q27686); test: qHTS Validation Assay for Inhibitors of Leishmania Mexicana Pyruvate Kinase (AID 945);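 further: 0% = DMSO only neutral control wells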; conditions: purified L. mexicana pyruvate kinase, enzyme activity, E451W mutant enzyme; series mostly up to 57.5 µM
# Procedure, shortened: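 Eight-point qHTS titrations in triplicate, data normalized to DMSO neutral control. Reaction: 0.2 nM LmPYK E451W mutant, 0.5 mM PEP, 0.1 mM ADP, 7 mM MgCl2, pH 7.2, one hour at room temperature; luminescent ATP detection.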
# [11] = molecular target: Pyruvate kinase PKM (Homo sapiens) (UniProt P14618); test: qHTS Assay for Activators of Human Muscle Pyruvate Kinase (AID 954; active means well fitted curve in the direction sought with a large enough effect, not every such curve was filed as active;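 further: 0% = uninhibited enzyme and -100% = no enzyme or full thiadiazolimine inhibition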); conditions: purified human muscle pyruvate kinase, luciferase-coupled luminescence, 1 h; series mostly up to 57.5 µM
# Procedure, shortened: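 Reaction: 0.1 nM purified PKM2 with 0.5 mM phosphoenolpyruvate and 0.1 mM ADP, room temperature, 1 h. Readout: luciferase-based ATP luminescence after stop reagent. Activators judged against a 0.3 nM enzyme column.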
# [12] = molecular target: alpha-glucosidase (Oryza sativa, rice) (UniProt Q653V4); test: Counterscreen for Glucocerebrosidase Inhibitors: qHTS Assay for Rice alpha-Glucosidase at pH 5.0 (AID 997); conditions: rice alpha-glucosidase enzyme activity; series mostly up to 76.9 µM;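 further: 0% = full activity with enzyme and -100% = basal without enzyme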
# Procedure, shortened: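 Rice alpha-glucosidase (4 nM final) with 400 uM 4-methylumbelliferyl-alpha-D-glucopyranoside in citrate buffer pH 5.0, 20 min at room temperature, stopped at pH 10; fluorescence 365/440 nm, compounds 0.7 nM–77 uM, AC50 from Hill fits.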
# [13] = qHTS Assay for Lipid Storage Modulators (AID 1519; calls by dose curve); conditions: Drosophila S3 cells, BODIPY lipid droplet/cell ratio, laser cytometry, cells loaded with oleic acid
# Procedure, shortened: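 Cells seeded at 5,000 per well were treated with compounds over a concentration series and loaded with oleic acid (400 uM, as added). Lipid droplet fluorescence (488 nm excitation, 500-530 nm channel) was read by laser-scanning cytometry and normalized to 20 uM Triacsin C.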
# [14] = Primary qHTS for small molecule stabilizers of the endoplasmic reticulum resident proteome: Secreted ER Calcium Modulated Protein (SERCaMP) assay (AID 1508630); conditions: SH-SY5Y GLuc-SERCaMP (Gaussia luciferase released on ER calcium loss) secretion, thapsigargin, luminescence; series mostly up to 38.4 µM; further: on the % scale 0 is the no-effect control and ±100 the full control effect
# Procedure, shortened: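 GLuc-SERCaMP-expressing SH-SY5Y cells, pretreated 16 h with compound, are challenged with thapsigargin to empty ER calcium stores; after 4 h, coelenterazine is added directly to the medium and luminescence is imaged.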
# [15] = Primary qHTS for inhibitors of nuclear receptor binding SET domain protein 2 (NSD2) in an isogenic RCH-ACV NSD2 p.E1099K mutant (9B) (AID 1645876); conditions: RCH-ACV NSD2 E1099K (9B) viability, CellTiter-Glo, 72 h; series mostly up to 44.9 µM; further: potency means the concentration at half of the fitted maximal effect; nearly all actives have a fitted effect of over 70% in size
# [16] = Primary qHTS for inhibitors of nuclear receptor binding SET domain protein 2 (NSD2) in an RCH-ACV wild type WT cells (2C) (AID 1645877); conditions: RCH-ACV (leukaemia line) NSD2 WT (2C) viability, CellTiter-Glo, 72 h; series mostly up to 44.9 µM; further: potency means the concentration at half of the fitted maximal effect; nearly all actives have a fitted effect of over 70% in size
# [17] = molecular target: Glutathione peroxidase 1 (Homo sapiens) (UniProt P07203); test: Primary qHTS Assay for Inhibitors of Recombinant Selenoprotein Glutathione Peroxidase 1 (GPX1) (AID 1845191); conditions: recombinant GPX1, GR-coupled NADPH fluorescence, 15 min; series mostly up to 48.8 µM; further: nearly all actives have a fitted effect of over 65% in size; further: potency means the concentration at half of the fitted maximal effect
# Procedure, shortened: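 GR-coupled assay: compounds preincubated 30 min at room temperature with GPX1, then reaction started with CHP; final 10 nM GPX1, 1 mM GSH, 0.5 mM CHP, 0.5 mM NADPH, 100 nM GR, 0.01% BSA, pH 7.5 Tris buffer. NADPH fluorescence (340/450 nm) read at 0 and 15 min.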
# [18] = qHTS drug screen for cell cycle checkpoint inhibitors in PARPi-resistant BRCA-mutant ovarian cancer cell lines. (AID 1963452; calls by dose curve); conditions: PEO1/OlaR viability, CellTiter-Glo luminescence, 96 h, stronger effect = lower value
# Procedure, shortened: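 PEO1, PEO4 and PEO1/OlaR ovarian cancer cells, 600 per well, exposed 96 h at 37C to a dilution series. Viability read by CellTiter-Glo luminescence, normalized to DMSO and empty wells; activity summarized as Z-AUC.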
# [19] = molecular target: Catechol O-methyltransferase (Homo sapiens) (UniProt P21964); test: Confirmatory Screen for Target Class Profiling of Small Molecule Inhibitors of Methyltransferases (AID 1745852); conditions: MTase-Glo luminescence, SAH detection, recombinant enzyme; measured here: COMT max response; stronger effect = lower value
# [20] = molecular target: Guanidinoacetate N-methyltransferase (Homo sapiens) (UniProt Q14353); test: as above; conditions: MTase-Glo luminescence, SAH detection, recombinant enzyme; activity change, negative = inhibition: at 57.3 µM (top of the series) unless noted; series mostly up to 57.3 µM
# [21] = molecular target: Nicotinamide N-methyltransferase (Homo sapiens) (UniProt P40261); test: as above; conditions: MTase-Glo luminescence, SAH detection, recombinant enzyme; measured here: NNMT max response; stronger effect = lower value
# [22] = molecular target: Phenylethanolamine N-methyltransferase (Homo sapiens) (UniProt P11086); test: as above; conditions: MTase-Glo luminescence, SAH detection, recombinant enzyme; measured here: PNMT max response; stronger effect = lower value
# Chain of Phenylethanolamine N-methyltransferase (Homo sapiens) (P11086 whole entry, looked up): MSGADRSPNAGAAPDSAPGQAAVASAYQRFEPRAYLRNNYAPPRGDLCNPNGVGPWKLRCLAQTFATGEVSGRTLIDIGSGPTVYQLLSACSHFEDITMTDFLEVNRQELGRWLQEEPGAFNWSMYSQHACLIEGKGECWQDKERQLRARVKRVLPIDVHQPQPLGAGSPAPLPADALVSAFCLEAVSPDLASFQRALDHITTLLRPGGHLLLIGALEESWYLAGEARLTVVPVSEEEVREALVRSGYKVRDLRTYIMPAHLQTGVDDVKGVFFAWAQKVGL
# Chain of Glutathione peroxidase 1 (Homo sapiens) (P07203 whole entry, looked up): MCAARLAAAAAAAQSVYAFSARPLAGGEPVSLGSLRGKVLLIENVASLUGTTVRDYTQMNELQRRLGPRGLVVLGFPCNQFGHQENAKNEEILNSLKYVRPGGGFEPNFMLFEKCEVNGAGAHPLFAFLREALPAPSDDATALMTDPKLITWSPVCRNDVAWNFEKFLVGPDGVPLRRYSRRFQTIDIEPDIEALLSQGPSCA
# Chain of Glucocorticoid receptor (Homo sapiens) (P04150 whole entry, looked up, the tested form may be a part): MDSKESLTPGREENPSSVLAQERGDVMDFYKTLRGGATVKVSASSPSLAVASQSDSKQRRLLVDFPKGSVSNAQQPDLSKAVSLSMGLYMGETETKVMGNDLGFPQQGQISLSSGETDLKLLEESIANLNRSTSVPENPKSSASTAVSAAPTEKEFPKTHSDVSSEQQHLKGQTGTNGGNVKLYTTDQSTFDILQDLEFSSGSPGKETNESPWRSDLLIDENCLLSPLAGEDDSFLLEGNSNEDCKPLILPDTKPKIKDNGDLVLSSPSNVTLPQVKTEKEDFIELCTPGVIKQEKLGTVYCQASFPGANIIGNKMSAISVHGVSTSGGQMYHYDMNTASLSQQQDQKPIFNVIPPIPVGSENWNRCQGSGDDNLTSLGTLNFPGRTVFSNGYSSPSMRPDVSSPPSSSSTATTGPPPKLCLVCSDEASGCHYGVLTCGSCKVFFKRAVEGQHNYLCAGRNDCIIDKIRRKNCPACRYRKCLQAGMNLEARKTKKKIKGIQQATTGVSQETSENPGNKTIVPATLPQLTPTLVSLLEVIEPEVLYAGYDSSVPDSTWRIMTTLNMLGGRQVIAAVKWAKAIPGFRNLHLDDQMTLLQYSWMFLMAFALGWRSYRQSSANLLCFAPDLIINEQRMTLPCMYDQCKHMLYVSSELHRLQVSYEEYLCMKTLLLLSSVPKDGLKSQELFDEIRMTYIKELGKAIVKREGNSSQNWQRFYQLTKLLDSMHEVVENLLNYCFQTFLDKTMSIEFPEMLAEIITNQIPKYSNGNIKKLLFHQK
# Chain of Cytochrome P450 1A2 (Homo sapiens) (P05177 whole entry, looked up): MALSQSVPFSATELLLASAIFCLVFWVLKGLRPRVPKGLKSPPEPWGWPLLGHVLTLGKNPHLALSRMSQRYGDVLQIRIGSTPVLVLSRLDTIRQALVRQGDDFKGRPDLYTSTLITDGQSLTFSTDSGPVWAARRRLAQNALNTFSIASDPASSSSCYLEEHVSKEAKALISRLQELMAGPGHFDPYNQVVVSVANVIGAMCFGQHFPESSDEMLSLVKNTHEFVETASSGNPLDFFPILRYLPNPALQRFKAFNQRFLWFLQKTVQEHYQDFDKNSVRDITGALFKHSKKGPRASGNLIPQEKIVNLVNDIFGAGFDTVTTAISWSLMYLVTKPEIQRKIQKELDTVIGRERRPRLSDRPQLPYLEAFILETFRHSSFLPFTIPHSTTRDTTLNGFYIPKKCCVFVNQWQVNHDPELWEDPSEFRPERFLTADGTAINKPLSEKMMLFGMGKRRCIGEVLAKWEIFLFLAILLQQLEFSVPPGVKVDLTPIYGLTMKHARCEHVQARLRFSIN
# Chain of Pyruvate kinase PKM (Homo sapiens) (P14618 whole entry, looked up): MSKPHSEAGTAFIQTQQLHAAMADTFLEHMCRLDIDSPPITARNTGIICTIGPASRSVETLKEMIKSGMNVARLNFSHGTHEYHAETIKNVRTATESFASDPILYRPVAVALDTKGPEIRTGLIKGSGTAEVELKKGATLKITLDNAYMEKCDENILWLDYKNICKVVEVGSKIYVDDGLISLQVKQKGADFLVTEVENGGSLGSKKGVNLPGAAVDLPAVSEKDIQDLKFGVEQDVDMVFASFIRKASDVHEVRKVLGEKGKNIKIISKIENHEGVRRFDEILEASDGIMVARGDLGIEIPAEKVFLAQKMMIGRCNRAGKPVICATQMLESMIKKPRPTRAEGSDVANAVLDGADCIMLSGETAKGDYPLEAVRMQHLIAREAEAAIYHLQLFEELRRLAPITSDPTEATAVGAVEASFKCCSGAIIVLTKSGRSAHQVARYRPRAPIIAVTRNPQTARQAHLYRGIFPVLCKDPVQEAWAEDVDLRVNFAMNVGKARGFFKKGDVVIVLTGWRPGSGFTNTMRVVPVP
# Chain of Guanine nucleotide-binding protein G(i) subunit alpha-1 (Homo sapiens) (P63096 whole entry, looked up): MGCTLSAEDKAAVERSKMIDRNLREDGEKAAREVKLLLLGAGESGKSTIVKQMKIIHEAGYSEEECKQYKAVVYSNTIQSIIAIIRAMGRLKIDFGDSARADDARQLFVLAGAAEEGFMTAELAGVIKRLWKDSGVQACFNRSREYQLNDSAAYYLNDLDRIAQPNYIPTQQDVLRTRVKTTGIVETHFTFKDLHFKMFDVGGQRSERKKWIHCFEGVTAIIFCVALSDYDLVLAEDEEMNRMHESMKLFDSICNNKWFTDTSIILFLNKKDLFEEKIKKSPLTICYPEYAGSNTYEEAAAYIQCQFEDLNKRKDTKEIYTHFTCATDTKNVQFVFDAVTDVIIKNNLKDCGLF
# Chain of Catechol O-methyltransferase (Homo sapiens) (P21964 whole entry, looked up): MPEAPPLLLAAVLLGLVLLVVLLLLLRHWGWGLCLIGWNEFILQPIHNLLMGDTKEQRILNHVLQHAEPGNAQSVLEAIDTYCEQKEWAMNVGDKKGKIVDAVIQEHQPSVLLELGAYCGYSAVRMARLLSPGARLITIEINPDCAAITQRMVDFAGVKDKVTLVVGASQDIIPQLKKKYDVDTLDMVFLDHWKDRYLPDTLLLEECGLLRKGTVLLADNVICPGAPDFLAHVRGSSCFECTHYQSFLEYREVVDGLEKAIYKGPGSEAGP
# Chain of Pyruvate kinase (Leishmania mexicana) (Q27686 2-499 E452W): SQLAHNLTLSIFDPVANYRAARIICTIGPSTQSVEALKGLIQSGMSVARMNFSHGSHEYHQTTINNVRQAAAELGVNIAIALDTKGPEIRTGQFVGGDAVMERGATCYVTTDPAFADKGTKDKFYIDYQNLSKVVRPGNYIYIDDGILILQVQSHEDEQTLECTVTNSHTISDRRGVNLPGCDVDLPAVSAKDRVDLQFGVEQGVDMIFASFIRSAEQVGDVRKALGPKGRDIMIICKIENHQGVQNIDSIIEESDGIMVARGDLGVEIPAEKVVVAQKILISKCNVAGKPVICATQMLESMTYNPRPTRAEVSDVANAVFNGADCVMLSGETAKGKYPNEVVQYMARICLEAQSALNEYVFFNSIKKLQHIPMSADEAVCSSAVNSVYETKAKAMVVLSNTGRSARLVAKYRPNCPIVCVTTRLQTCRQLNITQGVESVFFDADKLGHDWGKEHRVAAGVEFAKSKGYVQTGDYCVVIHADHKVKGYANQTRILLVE
# Chain of Nicotinamide N-methyltransferase (Homo sapiens) (P40261 whole entry, looked up): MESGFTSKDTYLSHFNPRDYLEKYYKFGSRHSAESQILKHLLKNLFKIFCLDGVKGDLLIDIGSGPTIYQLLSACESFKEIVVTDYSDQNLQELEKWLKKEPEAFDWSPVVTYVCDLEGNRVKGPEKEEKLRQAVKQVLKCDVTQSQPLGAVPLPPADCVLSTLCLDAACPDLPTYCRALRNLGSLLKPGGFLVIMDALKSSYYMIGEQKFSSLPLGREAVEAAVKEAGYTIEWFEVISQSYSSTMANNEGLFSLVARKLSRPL
compound,measurement,setting,value
N[C@@H](CO)C(=O)O,"activity change, negative = inhibition",[1],6.64% (inactive)
same,Potency,[2],inactive
same,"activity change, negative = inhibition",[3],1.99% (inactive)
same,"activity, negative = inhibition",[4],-12.9% (inactive)
same,Potency,[5],> 46 µM (inactive)
same,Potency,[6],> 46 µM (inactive)
same,Potency,[7],inactive
same,outcome,[8],inactive
same,Potency,[9],inactive
same,Potency,[10],inactive
same,outcome,[11],inactive
same,outcome,[12],inactive
same,"activity change, negative = inhibition",[13]; at 57.5 µM (top of the series),-1.57% (inactive)
same,max response,[13]; measured here: cell count channel max response,0.892%
same,max response,[13]; measured here: lipid channel max response,-1.78%
same,Potency,[14],inactive
COc1cc2ncnc(Nc3ccc(NC(=O)c4ccccc4)cc3)c2cc1OC,Potency,[15],8.2 µM (active)
same,Potency,[16],5.8 µM (active)
same,Potency,[17],inactive
C[C@@H](Nc1cc(F)cc(F)c1)c1cc(C(=O)N(C)C)cc2c(=O)cc(N3CCOCC3)oc12,Potency,[15],259 nM (active) and 235 nM (active)
same,Potency,[16],411 nM (active) and 1.18 µM (active)
same,Potency,[17],inactive
same,Z-AUC,[18],-0.864 (inactive)
same,Z-AUC,[18]; measured here: PEO1 parental Z-AUC,-0.746
same,Z-AUC,[18]; measured here: PEO4 Z-AUC,-0.41
Oc1cc(CNC(=S)/C=C/c2cc(O)c(O)c(Br)c2)cc(O)c1O,Potency,[15],1.16 µM (active)
same,Potency,[16],1.03 µM (active)
same,activity,[19],-46.2%
same,"activity change, negative = inhibition",[20],-4.79%
same,activity,[21],-0.986%
same,activity,[22],-0.984%
same,Potency,[17],8.06 µM (active)

# From PubChem BioAssay (NCATS)
